Data from PubChem BioAssay (EPA / NIEHS).
“And” between values parts separate entries of the source, which are not always exact repeats. Equal entries are not always repeated. Inconclusive results are not listed. The source made the active and inactive calls. The calls were made as follows: active = hit-call score of the fitted dose curve at least 0.9, where 1 is the maximum; inconclusive = response in the unintended direction; inactive = score below 0.9.

Experiments:
[1] = TOX21_p53_BLA_p2_viability: Viability Assessment in the Tox21 HCT-116 p53 Agonism Beta-lactamase Assay, Phase 2 (AID 2283591);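 also: actives lower the ATP signal meaning cytotoxicity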
How it was run: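 HCT116 p53-bla cells, 4000/well, dosed after 5 h plating (217-fold dilution of DMSO stocks) and incubated 16 h at 37C. Viability taken as cellular ATP by CellTiter-Glo luminescence after 30 min RT; signal loss marks cytotoxicity.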

[2] = target: Cellular tumor antigen p53 (Homo sapiens) (UniProt P04637); assay: TOX21_p53_BLA_p2_ratio: Tox21 HCT-116 p53 Agonism Beta-lactamase Assay, Ratio, Phase 2 (AID 2283592)
Sequence of Cellular tumor antigen p53 (Homo sapiens) (P04637 whole entry, looked up): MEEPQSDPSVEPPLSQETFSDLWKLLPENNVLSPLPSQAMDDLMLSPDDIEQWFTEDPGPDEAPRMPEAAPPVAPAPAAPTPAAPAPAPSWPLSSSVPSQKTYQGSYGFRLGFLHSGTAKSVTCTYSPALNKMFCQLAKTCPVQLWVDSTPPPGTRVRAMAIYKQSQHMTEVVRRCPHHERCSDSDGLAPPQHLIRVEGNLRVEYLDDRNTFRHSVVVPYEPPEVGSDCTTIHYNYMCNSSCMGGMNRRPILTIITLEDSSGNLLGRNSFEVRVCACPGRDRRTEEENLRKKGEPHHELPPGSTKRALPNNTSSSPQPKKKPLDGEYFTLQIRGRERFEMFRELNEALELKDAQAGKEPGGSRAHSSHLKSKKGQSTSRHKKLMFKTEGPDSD
How it was run: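 Readout: blue/green (460/530 nm) FRET emission ratio after 2 h CCF4-AM loading at room temperature, excitation 405 nm. HCT116 p53 bla cells, 16 h compound exposure at 37C, 5% CO2; agonist direction fitted against DMSO baseline.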

[3] = TOX21_p53_BLA_p3_viability: Viability Assessment in the Tox21 HCT-116 p53 Agonism Beta-lactamase Assay, Phase 3 (AID 2283593);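 also: cells exposed to compound for 16 h before reading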
How it was run: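 HCT116 cells, 4000/well, dosed 5 h after plating by pin transfer (217-fold dilution from DMSO stock) and incubated 16 h at 37C, 5% CO2. Viability read as ATP luminescence with CellTiter-Glo after 30 min at room temperature.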

[4] = target: Cellular tumor antigen p53 (Homo sapiens) (UniProt P04637); assay: TOX21_p53_BLA_p3_ratio: Tox21 HCT-116 p53 Agonism Beta-lactamase Assay, Ratio, Phase 3 (AID 2283596)
How it was run: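 Cells were seeded at 4000/well, rested 5 h at 37C, then dosed with DMSO compound solutions (217-fold dilution) for 16 h. CCF4-AM substrate was loaded for 2 h at room temperature, and the 460/530 nm emission ratio was fitted for gain of signal versus DMSO.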

[5] = TOX21_p53_BLA_p4_viability: Viability Assessment in the Tox21 HCT-116 p53 Agonism Beta-lactamase Assay, Phase 4 (AID 2283597);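 also: hits lower the luminescence signal meaning cytotoxicity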
How it was run: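 ATP content by CellTiter-Glo luminescence, 30 min RT, read after the beta-lactamase ratio step. Cells: HCT116, 4000/well, compound added after 5 h, exposure 16 h at 37C. Signal loss = reduced viability.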

[6] = target: Cellular tumor antigen p53 (Homo sapiens) (UniProt P04637); assay: TOX21_p53_BLA_p5_ratio: Tox21 HCT-116 p53 Agonism Beta-lactamase Assay, Ratio, Phase 5 (AID 2283599)
How it was run: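 HCT-116 p53-bla cells (4000/well) plated 5 h, dosed with compound (217-fold DMSO dilution) for 16 h at 37 C; CCF4-AM substrate 2 h at room temperature. Activity is the 460/530 nm emission ratio (405 nm excitation), fitted in gain-of-signal direction versus DMSO.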

[7] = TOX21_p53_BLA_p5_viability: Viability Assessment in the Tox21 HCT-116 p53 Agonism Beta-lactamase Assay, Phase 5 (AID 2283600)
How it was run: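 ATP luminescence (CellTiter-Glo, 30 min, RT) served as the viability read-out, with loss of signal indicating cytotoxicity. Compounds in DMSO were pinned at a 217-fold dilution onto 4000 cells/well and incubated 16 h, 37C.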

[8] = target: Cellular tumor antigen p53 (Homo sapiens) (UniProt P04637); assay: TOX21_p53_BLA_p4_ratio: Tox21 HCT-116 p53 Agonism Beta-lactamase Assay, Ratio, Phase 4 (AID 2283601)
How it was run: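 HCT-116 p53 beta-lactamase reporter cells (4000/well) preincubated 5 h, then compound (217-fold dilution of DMSO stock) for 16 h at 37C. CCF4-AM substrate added 2 h at room temperature; 460/530 nm emission ratio fitted upward versus DMSO.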

Measured: AC50

CC(=O)C1(C)CC2=C(CCCC2(C)C)CC1C (stereo unspecified)
inactive: [1] | [2] | [3] | [4] | [5] | [6] | [7] | [8]

Clc1ccc(C(c2ccccc2Cl)C(Cl)Cl)cc1 (stereo unspecified)
active: [1] 46.1 µM and 30.1 µM | [2] 83.3 µM and 39.1 µM | [3] 67.7 µM and 31.2 µM | [4] 55.9 µM and 37.2 µM | [5] 64.3 µM and 25.8 µM | [6] 83.4 µM and 42.3 µM | [7] 72.7 µM and 35.9 µM | [8] 82.4 µM and 36.6 µM

c1ccc(CCc2ccccc2)cc1
inactive: [1] | [2] | [6] | [7] | [8]

NCC1CCCC(CN)C1 (stereo unspecified)
inactive: [1] | [2] | [4] | [6] | [7] | [8]

O=C(CS)OCCOC(=O)CS
active: [2] 42.9 µM | [6] 58.3 µM | [8] 53.3 µM
inactive: [1] | [5]

CN(C)C(=S)SC(=S)N(C)C
inactive: [1] | [2] | [3] | [4] | [5] | [6] | [8]

CCCSc1ccc2nc(NC(=O)OC)[nH]c2c1
active: [2] 336 nM and 247 nM | [4] 394 nM and 199 nM | [6] 373 nM and 193 nM | [8] 339 nM and 175 nM
inactive: [1] | [3] | [5] | [7]

O=C(O)CNc1ccccc1
inactive: [1] | [2] | [3] | [4] | [6] | [7] | [8]

CC(=O)c1ccccn1
inactive: [1] | [2] | [4] | [5] | [6] | [7]

C=C(C)C(=O)OCCOCCOCCOCCOC(=O)C(=C)C
inactive: [1] | [2] | [3] | [4] | [5] | [7] | [8]

CCC(C)S (stereo unspecified)
inactive: [1] | [2] | [3] | [6] | [7]

CCCCCC(C=O)=Cc1ccccc1
inactive: [1] | [2] | [3] | [4] | [5] | [6] | [8]

Nc1ccccc1[N+](=O)[O-]
inactive: [1] | [2] | [3] | [4] | [5] | [6] | [7] | [8]

CCCC(=O)c1ccccc1
inactive: [1] | [2] | [3] | [5] | [6] | [8]

OCCc1ccccc1
inactive: [1] | [2] | [3] | [4] | [6] | [8]

COC(C)(C)CCCC(C)CC=O (stereo unspecified)
inactive: [1] | [2] | [4] | [6] | [7] | [8]

CN1CCOCC1
inactive: [1] | [2] | [4] | [6] | [7] | [8]

C1=CC2C3C=CC(C3)C2C1 (stereo unspecified)
inactive: [1] | [2] | [3] | [5] | [6] | [7] | [8]

COC(=O)c1cccnc1
inactive: [1] | [2] | [3] | [4] | [5] | [6] | [7] | [8]

CCOc1ccccc1O
inactive: [1] | [2] | [6] | [7] | [8]

O=c1c(O)c(-c2ccc(O)cc2)oc2cc(O)cc(O)c12
inactive: [1] | [2] | [4] | [6] | [8]

CCCN(CCC)S(=O)(=O)c1ccc(C(=O)O)cc1
inactive: [1] | [2] | [3] | [5] | [6] | [7] | [8]

O=c1[nH]c(=O)c2cn[nH]c2[nH]1
inactive: [1] | [2] | [3] | [4] | [6] | [7] | [8]

CCCCC1(COC(=O)CCC(=O)O)C(=O)N(c2ccccc2)N(c2ccccc2)C1=O
inactive: [1] | [2] | [3] | [4] | [5] | [6] | [7] | [8]

c1ccc2[nH]cnc2c1
inactive: [1] | [2] | [3] | [5] | [6] | [8]

CCc1cc(C(C)(C)C)c(O)c(C(C)(C)C)c1
inactive: [1] | [2] | [3] | [5] | [6] | [7] | [8]
